This note sets out measurements from PubChem BioAssay (EPA / NIEHS).

The term AC50 denotes the concentration giving half of the maximal activity seen.

Read-out in assay [1]: Tissue Factor, F3 (gene 2152)
The assay can be described thus: BSK_CASM3C_TissueFactor: BioMAP Diversity Plus: CASM3C Assay for Tissue Factor Biomarker Activity (AID 2283052).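 Note: cell surface tissue factor protein level read by ELISA.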 Conditions: primary human coronary artery smooth muscle cells; actives raise or lower the signal.

Read-out in assay [2]: Interferon-gamma inducible Protein 10 (IP10), CXCL10 (gene 3627)
Kind of assay: BSK_hDFCGF_IP10: BioMAP Diversity Plus: hDFCGF Assay for Interferon-gamma inducible Protein 10 (IP10) Biomarker Activity (AID 2283053). Conditions: primary human foreskin fibroblasts; actives raise or lower the signal. The procedure, abridged: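 Primary foreskin fibroblasts, human; 24 h compound exposure; IP-10 by ELISA; bidirectional fit vs DMSO.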

Read-out in assay [3]: Urokinase-type plasminogen activator receptor (uPAR), PLAUR (gene 5329)
Kind of assay: BSK_CASM3C_uPAR: BioMAP Diversity Plus: CASM3C Assay for Urokinase-type plasminogen activator receptor (uPAR) Biomarker Activity (AID 2283054).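 Note: cell-surface uPAR protein level quantified by ELISA.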 To be noted: primary human coronary artery smooth muscle cells; actives raise or lower the signal.

Read-out in assay [4]: Vascular cell adhesion molecule 1 (VCAM1), VCAM1 (gene 7412)
Kind of assay: BSK_CASM3C_VCAM1: BioMAP Diversity Plus: CASM3C Assay for Vascular cell adhesion molecule 1 (VCAM1) Biomarker Activity (AID 2283055).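 Note: VCAM-1 protein level quantified by ELISA on the cells.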 Conditions: primary human coronary artery smooth muscle cells; actives raise or lower the signal.

Read-out in assay [5]: Collagen III, COL3A1 (gene 1281)
The assay can be described thus: BSK_hDFCGF_CollagenIII: BioMAP Diversity Plus: hDFCGF Assay for Collagen III Biomarker Activity (AID 2283056). Conditions: primary human foreskin fibroblasts; actives raise or lower the signal. The procedure, abridged:
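hDFCGF primary human dermal fibroblasts; 24 h chemical exposure; collagen III by ELISA; bidirectional curve fit vs DMSO baseline (gain or loss of signal).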

Read-out in assay [6]: Epidermal growth factor receptor (EGFR), EGFR (gene 1956)
Kind of assay: BSK_hDFCGF_EGFR: BioMAP Diversity Plus: hDFCGF Assay for Epidermal growth factor receptor (EGFR) Biomarker Activity (AID 2283057). To be noted: primary human foreskin fibroblasts; actives raise or lower the signal. The procedure, abridged:
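hDFCGF system, primary human foreskin fibroblasts; compound 24 h; EGFR measured by ELISA; DMSO = negative control/baseline; bidirectional fitting.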

Read-out in assay [7]: Interleukin-8 (IL8), CXCL8 (gene 3576)
Kind of assay: BSK_hDFCGF_IL8: BioMAP Diversity Plus: hDFCGF Assay for Interleukin-8 (IL8) Biomarker Activity (AID 2283058). To be noted: primary human foreskin fibroblasts; actives raise or lower the signal. The procedure, abridged:
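ELISA read-out of IL-8 from primary human foreskin fibroblast cultures taken 24 h after dosing; values are bidirectional fits relative to DMSO vehicle.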

Assay [8] can be described thus: BSK_hDFCGF_Proliferation: Cell Proliferation Assessment in the BioMAP Diversity Plus: hDFCGF Assay (AID 2283059).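 Note: curves fitted for both rise and fall of signal versus DMSO baseline.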 Conditions: primary human foreskin fibroblasts. The procedure, abridged: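 This proliferation readout used SRB total-protein staining of human foreskin fibroblasts […], normalized to DMSO with bidirectional curve fitting.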
Read-out in assay [9]: Macrophage colony-stimulating factor (MCSF), CSF1 (gene 1435)
Kind of assay: BSK_hDFCGF_MCSF: BioMAP Diversity Plus: hDFCGF Assay for Macrophage colony-stimulating factor (MCSF) Biomarker Activity (AID 2283060). Conditions: primary human foreskin fibroblasts; actives raise or lower the signal. The procedure, abridged: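 ELISA read-out of M-CSF in human dermal foreskin fibroblast cultures, 24 h after chemical dosing; gain or loss of signal fitted bidirectionally relative to DMSO baseline.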

Assay [10] in a line: BSK_hDFCGF_SRB: Viability Assessment in the BioMAP Diversity Plus: hDFCGF Assay (AID 2283061).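 Note: cells exposed to compound for 24 h before the read.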 Conditions: primary human foreskin fibroblasts. The procedure, abridged: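 Primary human foreskin fibroblasts; 24 h post-dose; fixed 10% TCA, stained 0.1% SRB, A560 read; total protein as overt cytotoxicity measure; curves fit bidirectionally vs DMSO control.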
Read-out in assay [11]: TIMP metallopeptidase inhibitor 1 (TIMP1), TIMP1 (gene 7076)
Kind of assay: BSK_hDFCGF_TIMP1: BioMAP Diversity Plus: hDFCGF Assay for TIMP metallopeptidase inhibitor 1 (TIMP1) Biomarker Activity (AID 2283062). To be noted: primary human foreskin fibroblasts; actives raise or lower the signal. The procedure, abridged: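 ELISA readout of TIMP-1 from human dermal foreskin fibroblast cultures 24 h post-dosing. Curves were fitted in both directions against DMSO baseline, with SRB total-protein staining in parallel cultures as a cytotoxicity check.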

Read-out in assay [12]: Matrix Metallopeptidase 1 (MMP1), MMP1 (gene 4312)
Kind of assay: BSK_hDFCGF_MMP1: BioMAP Diversity Plus: hDFCGF Assay for Matrix Metallopeptidase 1 (MMP1) Biomarker Activity (AID 2283064). Conditions: primary human foreskin fibroblasts; actives raise or lower the signal. The procedure, abridged:
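Primary human foreskin fibroblasts in the hDFCGF system were dosed with test chemical, and MMP1 was measured by ELISA 24 h later. Values come from bidirectional curve fitting against the DMSO baseline.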

Read-out in assay [13]: Vascular cell adhesion molecule 1 (VCAM1), VCAM1 (gene 7412)
Kind of assay: BSK_hDFCGF_VCAM1: BioMAP Diversity Plus: hDFCGF Assay for Vascular cell adhesion molecule 1 (VCAM1) Biomarker Activity (AID 2283065).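 For AC50: VCAM-1 protein level quantified by ELISA after 24 h chemical exposure.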 Conditions: primary human foreskin fibroblasts; actives raise or lower the signal. The procedure, abridged: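 ELISA read-out of VCAM-1 on human skin fibroblasts, 24 h post-dose; gain or loss of signal fitted bidirectionally against DMSO baseline.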

Read-out in assay [14]: Plasminogen activator inhibitor-1 (PAI1), SERPINE1 (gene 5054)
Kind of assay: BSK_hDFCGF_PAI1: BioMAP Diversity Plus: hDFCGF Assay for Plasminogen activator inhibitor-1 (PAI1) Biomarker Activity (AID 2283066). To be noted: primary human foreskin fibroblasts; actives raise or lower the signal. The procedure, abridged:
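Primary dermal fibroblasts (human foreskin), hDFCGF system; compound 24 h; PAI-1 by ELISA; bidirectional fit vs DMSO control.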

Read-out in assay [15]: Intercellular Adhesion Molecule 1 (ICAM1), ICAM1 (gene 3383)
The assay can be described thus: BSK_KF3CT_ICAM1: BioMAP Diversity Plus: KF3CT Assay for Intercellular Adhesion Molecule 1 (ICAM1) Biomarker Activity (AID 2283067). Conditions: primary human keratinocytes with fibroblasts; actives raise or lower the signal. The procedure, abridged: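 ELISA readout of ICAM-1; KF3CT human skin co-culture (keratinocytes + foreskin fibroblasts), 24 h post-dose; gain/loss fit vs DMSO baseline.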

Read-out in assay [16]: Interferon-gamma inducible Protein 10 (IP10), CXCL10 (gene 3627)
The assay can be described thus: BSK_KF3CT_IP10: BioMAP Diversity Plus: KF3CT Assay for Interferon-gamma inducible Protein 10 (IP10) Biomarker Activity (AID 2283068). Conditions: primary human keratinocytes with fibroblasts; actives raise or lower the signal. The procedure, abridged: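 Signal is secreted/surface IP-10 by ELISA in a human primary skin co-culture of keratinocytes and foreskin fibroblasts, taken 24 h post-dosing; DMSO served as negative control.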

Assay [17] is described as follows: BSK_KF3CT_SRB: Viability Assessment in the BioMAP Diversity Plus: KF3CT Assay (AID 2283069).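 Note: total protein by sulforhodamine B staining as a cytotoxicity measure; read 24 h after compound addition.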 Conditions: primary human keratinocytes with fibroblasts. The procedure, abridged: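 Human primary keratinocyte plus foreskin fibroblast co-culture exposed to chemicals for 24 h. Total protein measured by 0.1% sulforhodamine B staining after 10% TCA fixation, read at 560 nm; bidirectional fitting versus DMSO baseline.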

Read-out in assay [18]: Interleukin-1 alpha (IL1a), IL1A (gene 3552)
Kind of assay: BSK_KF3CT_IL1a: BioMAP Diversity Plus: KF3CT Assay for Interleukin-1 alpha (IL1a) Biomarker Activity (AID 2283070). Conditions: primary human keratinocytes with fibroblasts; actives raise or lower the signal. The procedure, abridged: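 Human keratinocyte plus foreskin fibroblast primary co-culture, sampled 24 h after chemical dosing. IL-1a measured by ELISA; responses fitted bidirectionally against DMSO baseline (negative control), so gain or loss of signal both count.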

Read-out in assay [19]: TIMP metallopeptidase inhibitor 2 (TIMP2), TIMP2 (gene 7077)
Kind of assay: BSK_KF3CT_TIMP2: BioMAP Diversity Plus: KF3CT Assay for TIMP metallopeptidase inhibitor 2 (TIMP2) Biomarker Activity (AID 2283071). Conditions: primary human keratinocytes with fibroblasts; actives raise or lower the signal. The procedure, abridged:
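Cells: human keratinocytes co-cultured with foreskin fibroblasts. Treat with chemical, 24 h. Measure TIMP-2 by ELISA; fit curves bidirectionally vs DMSO baseline.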

Read-out in assay [20]: Monokine induced gamma interferon (MIG), CXCL9 (gene 4283)
The assay can be described thus: BSK_hDFCGF_MIG: BioMAP Diversity Plus: hDFCGF Assay for Monokine induced gamma interferon (MIG) Biomarker Activity (AID 2283063). Conditions: primary human foreskin fibroblasts; actives raise or lower the signal. The procedure, abridged:
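Fibroblasts (human foreskin, primary) dosed, 24 h, MIG by ELISA; fit bidirectional vs DMSO.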

Each structure is given as a SMILES string. Activity calls are given as the source filed them. Rule for the calls: active = hit-call score of the fitted dose curve at least 0.9, where 1 is the maximum; inactive = score below 0.9.

Consider `CCOC(=O)[C@]1(c2ccccc2)Oc2ccccc2[C@@H]1N`, for which the result in assay [1], in [3], in [4], in assay [6], in [12] and in assay [15] was inactive. In addition, the result in assay [16], in assay [17], in assay [18] and in [19] was inactive. Also, the AC50 in assay [2] was 36.6 µM (active); in [5], 31.9 µM (active); in [7], 32.2 µM (active); in assay [8], 17.8 µM (active); in [9], 28.4 µM (active); in assay [10] it was 26.9 µM (active). Besides, the values for the half-maximal activity concentration (AC50) in assay [11], in [13] and in assay [14] were 30.2 µM (active), 36.6 µM (active) and 33.6 µM (active), respectively.

Take `Oc1ccc2ccc3cccc4ccc1c2c34`: the result in [1], in assay [4], in [6], in [7], in [11] and in assay [12] was inactive. The result in assay [17] was inactive. For the same compound, the AC50 in assay [2] was 10.3 µM (active); in [3] it was 27 µM (active); in assay [5], 14.6 µM (active); in [8], 3.17 µM (active); in assay [9], 10.4 µM (active); in [10], 20 µM (active). The AC50 in [20] was 7.57 µM (active); in assay [13] it was 8.34 µM (active); in [14] it was 22.5 µM (active); in [16], 26.7 µM (active); in assay [18] it was 20 µM (active); in assay [19] it was 31.3 µM (active).

As to `[O-][Cl+]O`, the result in assay [1], in [2], in [3], in assay [4], in assay [5] and in [6] was inactive. For the same compound, the outcome in assay [7], in [8], in [9], in assay [10], in [11] and in assay [20] was inactive. Moreover, the outcome in assay [12], in [13], in [14], in [16], in [17] and in [18] was inactive. The result in assay [19] was inactive.

`CC(C)(O)c1cnn2c(-c3ccc(F)c(-c4c(F)cccc4C#N)c3)cnc2n1`: the result in assay [1], in assay [2], in assay [3], in [4], in [6] and in [7] was inactive. Moreover, the outcome in assay [8], in assay [9], in assay [10], in [11], in assay [20] and in assay [13] was inactive. In addition, the result in assay [14] and in [18] was inactive. Further, the AC50 in assay [5] was 5.96 µM (active); in assay [12], 6.43 µM (active); in assay [16] it was 23.2 µM (active); in [17] it was 33.2 µM (active); in assay [19], 31 µM (active).

As for `CCCCOC(=O)c1ccccc1C(=O)OCc1ccccc1`, the outcome in [1], in assay [2], in [3], in assay [4], in assay [6] and in [7] was inactive. The result in assay [8], in assay [10], in [11], in assay [20], in assay [12] and in assay [14] was inactive. The outcome in assay [16], in [17], in [18] and in [19] was inactive. The AC50 was 13 µM (active) in [5], 11.8 µM (active) in assay [9] and 20 µM (active) in [13].
